Sampled rows, rich in hits. Any-hit rate of the full collection: about 0.89%.
MBNL1-CUG inh: qHTS Assay for Inhibitors of MBNL1-poly(CUG) RNA binding. Muscleblind-like protein 1 (Homo sapiens), Q9NR56. Potency, µM (doses to about 57.5 µM), without a hit: top-dose activity change, negative = inhibition, usual class: inhibitors. TR-FRET MBNL1-His/biotin-(CUG)12 binding, 665/545 ratio. actives 0.036% (n = 280,000); active = well fitted inhibition curve with a large enough effect in the signal ratio, with a control signal flat, not every such curve was filed as active; inconclusive = small, poorly fitted or top-dose-only effect, or effect the other way, or a change in a side signal; inactive = no such curve, though single readings can be large or run the other way; the % refers to the signal ratio; also: potency is read from the fitted curve at half-maximal effect; % is scaled to controls: 0 for no effect and ±100 for the full control effect
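Compounds (final 92 nM to 58 uM) are added to His-tagged MBNL1 and biotin-(CUG)12, then terbium anti-His antibody and streptavidin-XL665 (5 nM final). After 60 min at room temperature, the 665/545 nm ratio is read.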
Eya2 inh: qHTS Assay for Inhibitors of the Phosphatase Activity of Eya2; AID 488837, 2010; Potency, µM (highest dose often 76.9 µM), without a hit: top-dose activity, negative = inhibition, hits mostly inhibitors; recombinant Eya2, OMFP fluorescence dephosphorylation (OMFP is methylfluorescein phosphate); actives 0.006% (n = 330,000); also: potency is read from the fitted curve at half-maximal effect; % is scaled to controls: 0 for no effect and ±100 for the full control effect
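Eya2 protein (added as 0.2 uM solution) was preincubated with compound for 10 min at ambient temperature in 50 mM HEPES pH 7.5, 50 mM NaCl, 5 uM MgCl2, 0.05% BSA, 1 mM DTT. OMFP (added at 50 uM) then reacted 10 min; fluorescence read at 485/525 nm.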
Six1-Eya2 blk: qHTS Assay for Inhibitors of the Six1/Eya2 Interaction; Homeobox protein SIX1 (Homo sapiens) + Protein phosphatase EYA2 (Homo sapiens), …; AlphaScreen GST-Six1/His-Eya2 binding, biochemical; stronger effect = lower value; activity change, % (concentration not given with the values); actives 0.56% (n = 360,000); AID 651725, 2012; in the data active = activity change below about -65%; inconclusive = mostly about -30% to -63%; also: % is scaled to controls: 0 for no effect and ±100 for the full control effect
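GST-Six1 + His-Eya2 (5X stock: 250/500 nM); Tris pH 8.0, 300 mM NaCl, 0.05% BSA, 0.02% Tween 20; GSH donor/Ni acceptor beads; 1 h 37 °C dark; AlphaScreen readout.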
CtBP-E1A blk: qHTS Assay for Inhibitors of the CtBP/E1A Interaction; actives 0.49% (n = 340,000); AlphaScreen GST-E1A/His-CtBP binding, 1536-well; stronger effect = lower value; CtBP / adenovirus E1A interaction (AlphaScreen); activity change, % (concentration not given with the values); in the data active = activity change below about -65%; inconclusive = mostly about -30% to -63%; also: % is scaled to controls: 0 for no effect and ±100 for the full control effect
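AlphaScreen with 125 nM GST-E1A and 125 nM His-CtBP (5X stocks) in Tris pH 8.0, 300 mM NaCl, BSA, Tween 20, TCEP. Compounds preincubated 2 h at 37 deg C, then glutathione donor/nickel acceptor beads added for 1 h at 37 deg C in dark.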
L3MBTL1 inh-1: qHTS Assay for the Inhibitors of L3MBTL1; Potency, µM (doses to about 57.1 µM), for the others: at the top dose activity, negative = inhibition, usual class: inhibitors; Lethal(3)malignant brain tumor-like protein 1 (Homo sapiens), Q9Y468; AlphaScreen L3MBTL1–H3K9me1 peptide binding; AID 485360, 2010; actives 0.66% (n = 230,000); also: potency is read from the fitted curve at half-maximal effect; % is scaled to controls: 0 for no effect and ±100 for the full control effect; nearly all actives have a fitted effect of over 60% in size
Target sequence (Q9Y468 whole entry, looked up): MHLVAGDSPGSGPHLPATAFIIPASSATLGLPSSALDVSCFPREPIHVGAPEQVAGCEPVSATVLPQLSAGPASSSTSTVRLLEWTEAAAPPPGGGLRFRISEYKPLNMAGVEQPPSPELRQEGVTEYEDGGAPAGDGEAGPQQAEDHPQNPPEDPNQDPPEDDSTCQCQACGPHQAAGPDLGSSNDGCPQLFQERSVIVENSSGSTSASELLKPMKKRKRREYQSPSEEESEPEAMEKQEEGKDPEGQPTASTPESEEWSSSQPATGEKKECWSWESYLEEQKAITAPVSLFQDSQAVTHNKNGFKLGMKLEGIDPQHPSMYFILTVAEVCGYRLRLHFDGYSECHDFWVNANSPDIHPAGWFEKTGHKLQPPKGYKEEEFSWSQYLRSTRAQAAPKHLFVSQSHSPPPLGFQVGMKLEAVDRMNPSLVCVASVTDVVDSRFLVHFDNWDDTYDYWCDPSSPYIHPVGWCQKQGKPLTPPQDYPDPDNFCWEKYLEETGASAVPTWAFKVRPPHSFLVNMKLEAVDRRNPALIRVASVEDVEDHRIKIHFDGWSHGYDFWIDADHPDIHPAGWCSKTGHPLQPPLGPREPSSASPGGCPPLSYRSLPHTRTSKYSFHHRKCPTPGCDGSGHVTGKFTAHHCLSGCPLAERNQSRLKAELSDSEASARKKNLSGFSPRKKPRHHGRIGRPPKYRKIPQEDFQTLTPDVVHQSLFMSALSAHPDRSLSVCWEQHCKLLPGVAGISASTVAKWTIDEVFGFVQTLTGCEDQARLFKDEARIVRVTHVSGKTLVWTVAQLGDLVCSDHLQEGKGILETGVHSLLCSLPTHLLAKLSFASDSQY
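AlphaScreen assay: L3MBTL1 (50 nM final) was preincubated 30 min at room temperature with biotinylated H3(1-15)K9me1 peptide (75 nM final), then 30 min with library compounds; streptavidin donor and nickel chelate acceptor beads (10 ug/mL final) added, 30 min dark.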
CBFb-RUNX1 inh: qHTS Assay for Compounds Blocking the Interaction Between CBF-beta and RUNX1 for the Treatment of Acute Myeloid Leukemia. Runt-related transcription factor 1 (Homo sapiens) + Core-binding factor subunit beta …. AlphaScreen CBFb-His/RUNX1-biotin binding, biochemical. Potency, µM (top dose mostly 59.8 µM), for inactives: top-dose activity, negative = inhibition, hits mostly inhibitors. 230,000 tested, under 10 active. AID 1477, 2009; also: % of control where 0% means no effect
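CBF-beta (His) and RUNX1 (biotin), 30 nM each; 20 min preassociation; + compound, 15 min; + beads 50 ng each (Ni, streptavidin), 90 min; RT; AlphaScreen read.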
L3MBTL1 inh-2: qHTS Assay for the Inhibitors of L3MBTL1: Hit Validation; shares compounds with L3MBTL1 inh-1; L3MBTL1 methyl-lysine binding inhibition, biochemical qHTS; Potency, µM, most hits filed as inhibitors; actives 91% (n = 500); AID 540279, 2011; also: potency is read from the fitted curve at half-maximal effect; nearly all actives have a fitted effect of over 70% in size
AlphaScreen ctr2: qHTS Assay for the Inhibitors of L3MBTL1: Hit Validationin AlphaScreen Counterscreen; shares compounds with L3MBTL1 inh-1; AlphaScreen counterscreen, signal inhibition; Potency, µM (titrated, usually from 57.1 µM), for inactives: at the highest dose activity change, negative = inhibition, hits mostly inhibitors; 500 tested, under 10 active; also: potency is read from the fitted curve at half-maximal effect; 0% is about no effect
Numbers without * were called inactive; [ ] = dose if it differs, or a comment. Unless noted, calls follow the shape of the dose curve; as a rule, active = well fitted curve in the direction sought with a large enough effect; inconclusive = small, poorly fitted or top-dose-only effect, or another doubt; inactive = no such curve, though single readings can be large; an effect the other way counts as inactive or inconclusive.

Screening CC(=O)c1ccccc1NS(=O)(=O)c1cccc2nsnc12 returned MBNL1-CUG inh 26.0%, Eya2 inh 4.8%, Six1-Eya2 blk -15.8, CtBP-E1A blk -3.5, L3MBTL1 inh-1 31.6µM*, L3MBTL1 inh-2 26.7* and AlphaScreen ctr2 7.0%.
For COc1cnc(-c2ccccn2)[nH]c1=O the results were Eya2 inh -27.6%, Six1-Eya2 blk -90.6*, CtBP-E1A blk -94.5*, L3MBTL1 inh-1 10µM*, CBFb-RUNX1 inh inconclusive, L3MBTL1 inh-2 21.2* and AlphaScreen ctr2 13.4%.
`ClCCn1c(CCl)nc2ccc(Cl)cc21` gave Six1-Eya2 blk 6.7 and CtBP-E1A blk 3.9.
`Cc1cc(OCC(=O)NCCc2c[nH]c3ccccc23)c2c(C)cc(=O)oc2c1` gave MBNL1-CUG inh 4.2%, Eya2 inh 7.4%, Six1-Eya2 blk 5.3 and CtBP-E1A blk 0.3.
Screening Cc1cc(=O)oc2c(CN3CCC(C)CC3)c(O)c(Cl)cc12 returned MBNL1-CUG inh 24.0%, Eya2 inh 4.0%, Six1-Eya2 blk -6.8, CtBP-E1A blk 12.5, L3MBTL1 inh-1 31.6µM*, CBFb-RUNX1 inh inconclusive, L3MBTL1 inh-2 10.6* and AlphaScreen ctr2 14.6%.
Screening CC(=O)Nc1sc(N)nc1-c1ccccc1 returned MBNL1-CUG inh -5.0%, Eya2 inh 13.1%, Six1-Eya2 blk 6.4, CtBP-E1A blk 4.3 and CBFb-RUNX1 inh 4.0%.
Screening Cc1nnc(N2C(=O)c3oc4ccccc4c(=O)c3C2c2ccco2)s1 (stereo not drawn) returned MBNL1-CUG inh inconclusive, Eya2 inh 19.8%, Six1-Eya2 blk inconclusive, CtBP-E1A blk -27.8, L3MBTL1 inh-1 22.4µM*, CBFb-RUNX1 inh -17.5%, L3MBTL1 inh-2 inconclusive and AlphaScreen ctr2 8.0%.
For O=C(O)c1cccc(-n2cccc2/C=C\[N+](=O)[O-])c1 the results were MBNL1-CUG inh -9.9%, Eya2 inh -9.1%, Six1-Eya2 blk -21.5, CtBP-E1A blk -9.1, L3MBTL1 inh-1 31.6µM*, CBFb-RUNX1 inh inconclusive, L3MBTL1 inh-2 21.2* and AlphaScreen ctr2 13.5%.
Screening O=C(O)c1ccc(S(=O)(=O)Nc2ccc(O)c(Sc3nc4ccccc4s3)c2)cc1 returned MBNL1-CUG inh 2.2%, Eya2 inh -1.2%, Six1-Eya2 blk -8.1, CtBP-E1A blk -0.7, L3MBTL1 inh-1 22.4µM*, CBFb-RUNX1 inh 2.5%, L3MBTL1 inh-2 7.52* and AlphaScreen ctr2 -5.4%.
Screening Cc1cccc(NC(=O)CSc2nc(N)c(NC(=O)c3cccs3)c(=O)[nH]2)c1C returned MBNL1-CUG inh 0.1%, Eya2 inh 4.3%, Six1-Eya2 blk 6.1, CtBP-E1A blk -2.2, L3MBTL1 inh-1 9.0% and CBFb-RUNX1 inh 8.8%[2.36 µM].
For O=C(NCc1ccncc1)/C(=C/c1cccc([N+](=O)[O-])c1)NC(=O)c1ccccc1 the results were Eya2 inh -25.8%, Six1-Eya2 blk 3.6, L3MBTL1 inh-1 -3.9% and CBFb-RUNX1 inh 2.2%.
For CCc1ccc(N2CC(C)Cn3c2nc2c3c(=O)[nH]c(=O)n2C)cc1 (stereo not drawn) the results were MBNL1-CUG inh -3.0%, Eya2 inh -11.5%, Six1-Eya2 blk 19.0 and CtBP-E1A blk -0.2.
For CCOc1cccc(C2C(C#N)=C(N)Oc3cc(C)[nH]c(=O)c32)c1OCC (stereo not drawn) the results were MBNL1-CUG inh -3.3%, Eya2 inh inconclusive, Six1-Eya2 blk 0.6, L3MBTL1 inh-1 -3.4% and CBFb-RUNX1 inh 10.1%.
Screening O=C(N/N=C/c1ccccn1)c1ccccc1 returned MBNL1-CUG inh 11.1%, Eya2 inh 6.4%, Six1-Eya2 blk inconclusive, CtBP-E1A blk inconclusive, L3MBTL1 inh-1 18.5% and CBFb-RUNX1 inh -7.8%.
`COc1ccc(N2Cc3cccc(C(=O)N4CCN(C(=O)c5ccco5)CC4)c3C2=O)cc1` gave MBNL1-CUG inh 4.5%, Eya2 inh 11.2%, Six1-Eya2 blk -3.2, CtBP-E1A blk -5.2, L3MBTL1 inh-1 28.2µM*, CBFb-RUNX1 inh inconclusive, L3MBTL1 inh-2 2.67* and AlphaScreen ctr2 -16.4%.
Screening C[C@@H]1CN([C@H](C)CO)C(=O)c2c(c3ccccc3n2C)-c2ccccc2CO[C@H]1CN(C)S(=O)(=O)c1cn(C)cn1 returned Six1-Eya2 blk 7.8 and CtBP-E1A blk 6.5.
Screening CCCC1Nc2ccc(C(=O)O)cc2C2C=CCC12 (stereo not drawn) returned MBNL1-CUG inh inconclusive, Eya2 inh 1.7%, Six1-Eya2 blk inconclusive, CtBP-E1A blk -4.6, L3MBTL1 inh-1 10µM*, CBFb-RUNX1 inh -2.6%, L3MBTL1 inh-2 3.77* and AlphaScreen ctr2 -20.4%.
Screening COCCCNC(=O)/C=C/c1ccc(Cl)cc1Cl returned MBNL1-CUG inh 12.1%, Eya2 inh -10.3%, Six1-Eya2 blk 3.6, CtBP-E1A blk 8.3, L3MBTL1 inh-1 10.3% and CBFb-RUNX1 inh -0.7%.
For O=C(O)c1cccc(-n2cccc2/C=C/[N+](=O)[O-])c1 the results were MBNL1-CUG inh 2.4%, Eya2 inh 16.6%, Six1-Eya2 blk inconclusive, CtBP-E1A blk 5.8, L3MBTL1 inh-1 2.82µM*, CBFb-RUNX1 inh inconclusive, L3MBTL1 inh-2 1.68* and AlphaScreen ctr2 4.8%.

Assay outcomes from PubChem.
